Experimental data from PubChem BioAssay (Tox21).
Inconclusive results are not listed. Where a call stands in place of a potency, no number is given. Calls of active or inactive are those of the source. Unless noted, calls follow the shape of the dose curve; as a rule, active = well fitted curve in the direction sought with a large enough effect in the repeat runs; inconclusive = weak or mixed curves; inactive = no such curve, though single readings can be large; an effect the other way counts as inactive or inconclusive.

Columns and labels:
[1] = qHTS assay to identify small molecule agonists of the RXR signaling pathway - cell viability counter screen (AID 1159529);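 also: HEK 293T cells carrying an RXR-alpha UAS beta-lactamase reporter; nearly all actives have a fitted effect of over 50% in size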
Outline: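 HEK 293T RXRa-bla cells, 2% CS-FBS; 5 h settle; cpd 16 h 37 C, 5% CO2; CellTiter-Glo 30 min RT, luminescence. Tetraoctyl ammonium bromide as positive control.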

[2] = qHTS assay to identify small molecule antagonists of the retinoid acid receptor (RAR) signaling pathway - cell viability counter screen (AID 1159551); also: nearly all actives have a fitted effect of over 35% in size
Outline: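 Viability of C3RL4 cells is quantified from ATP by luminescence after 6 h treatment at 37 C with compounds and 1 uM retinol.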

[3] = qHTS assay to identify small molecule antagonists of the retinoic acid receptor (RAR) signaling pathway (AID 1159552; also: nearly all actives have a fitted effect of over 50% in size)
Outline: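 Cells of the C3RL4 line were seeded, incubated overnight, then dosed with compounds in DMSO followed immediately by retinol (1 uM final). Six hours later luciferase detection reagent went in; signal was measured after 30 min at RT.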

[4] = qHTS assay to identify small molecule agonists of the retinoic acid receptor (RAR) signaling pathway (AID 1159553); details: C3RL4 RARE luciferase reporter, agonist, 6 h; activation: at 73.3 µM (top of the series) unless noted
Outline: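 Compounds dissolved in DMSO were pinned onto C3RL4 cells seeded the previous day, and plates were held 6 hr at 37 C. RARE-driven luciferase output was then read by luminescence.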

[5] = qHTS assay to identify small molecule antagonists of the estrogen related receptor (ERR) signaling pathway from Tox21 library - cell viability counter screen (AID 1224834); also: nearly all actives have a fitted effect of over 30% in size; also: potency is read from the fitted curve at half-maximal effect
Outline: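 In this quantitative HTS format, ERR cells receive compounds in DMSO and are incubated for 17.5 h at 37 C. Live-cell protease activity is then detected with CellTiter-Fluor.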

[6] = biological target: Luciferin 4-monooxygenase (Photinus pyralis) (UniProt P08659); test: qHTS assay to identify small molecule inhibitors of firefly luciferase (AID 1224835); also: nearly all actives have a fitted effect of over 25% in size
Sequence of Luciferin 4-monooxygenase (Photinus pyralis) (P08659 whole entry, looked up): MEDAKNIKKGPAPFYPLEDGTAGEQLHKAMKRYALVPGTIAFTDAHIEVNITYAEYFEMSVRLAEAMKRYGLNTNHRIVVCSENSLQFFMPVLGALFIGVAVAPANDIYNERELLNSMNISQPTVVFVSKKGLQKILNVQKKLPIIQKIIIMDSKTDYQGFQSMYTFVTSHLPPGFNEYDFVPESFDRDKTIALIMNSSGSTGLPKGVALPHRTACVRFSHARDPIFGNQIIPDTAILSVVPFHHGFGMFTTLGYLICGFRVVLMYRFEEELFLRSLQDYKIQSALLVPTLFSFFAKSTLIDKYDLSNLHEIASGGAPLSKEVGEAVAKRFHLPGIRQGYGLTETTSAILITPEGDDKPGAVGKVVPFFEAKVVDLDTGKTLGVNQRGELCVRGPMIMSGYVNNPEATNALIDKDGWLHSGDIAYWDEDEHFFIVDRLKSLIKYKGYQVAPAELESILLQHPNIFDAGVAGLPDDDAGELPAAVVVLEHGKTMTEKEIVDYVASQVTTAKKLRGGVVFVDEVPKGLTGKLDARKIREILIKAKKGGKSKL
Outline: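 Biochemical qHTS: compounds run as interplate titrations against purified firefly enzyme, with D-luciferin and ATP each at its KM concentration. Light output recorded by CCD imaging.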

[7] = qHTS assay to identify small molecule agonists of the constitutive androstane receptor (CAR) signaling pathway - cell viability counter screen (AID 1224836); also: nearly all actives have a fitted effect of over 45% in size
Outline: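 HepG2-CYP2B6-hCAR, 2500 cells/well, 4 h pre-incubation; cpd 15 conc + PK11195 0.75 uM final; 23 h, 37 C/5% CO2; CellTiter-Fluor, fluorescence.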

[8] = qHTS assay to identify small molecule antagonists of the estrogen related receptor signaling pathway with the pleiotropic PPARgamma coactivator (PGC) from Tox21 10K library - cell viability counter screen (AID 1224840; active = well fitted cell-killing curve with a large enough effect in the repeat runs, not every such curve was filed as active; also: nearly all actives have a fitted effect of over 40% in size)
Outline: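 Viability counter screen, PGC/ERR cells: 17.5 h compound exposure at 37 C, CellTiter-Fluor fluorescence endpoint.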

[9] = qHTS assay to identify small molecule antagonists of the estrogen related receptor signaling pathway with the pleiotropic PPARgamma coactivator (PGC) from Tox21 10K library (AID 1224841; call rule not given here; also: actives are mostly falling curves and most rising ones were filed inactive; nearly all actives have a fitted effect of over 50% in size)
Outline: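 In the PGC/ERR line, DMSO solutions of test chemicals are pin-delivered to 2,000 cells/well six hours after dispensing. Following eighteen hours' incubation, One-Glo reagent is added and luminescence recorded.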

[10] = qHTS assay to identify small molecule agonists of the estrogen related receptor signaling pathway with the pleiotropic PPARgamma coactivator (PGC) from Tox21 10K library (AID 1224842); also: nearly all actives have a fitted effect of over 15% in size
Outline: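 PGC/ERR reporter cell line, 2,000 cells per well, incubated 6 h at 37 C before 23 nL compound in DMSO was added. After 18 h at 37 C, One-Glo luminescence read following 30 min at room temperature.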

[11] = biological target: Thyrotropin receptor (Homo sapiens) (UniProt P16473); test: qHTS assay to identify small molecule agonists of the thyroid stimulating hormone receptor (TSHR) signaling pathway (AID 1224843; calls by dose curve; also: nearly all actives have a fitted effect of over 45% in size)
Sequence of Thyrotropin receptor (Homo sapiens) (P16473 whole entry, looked up): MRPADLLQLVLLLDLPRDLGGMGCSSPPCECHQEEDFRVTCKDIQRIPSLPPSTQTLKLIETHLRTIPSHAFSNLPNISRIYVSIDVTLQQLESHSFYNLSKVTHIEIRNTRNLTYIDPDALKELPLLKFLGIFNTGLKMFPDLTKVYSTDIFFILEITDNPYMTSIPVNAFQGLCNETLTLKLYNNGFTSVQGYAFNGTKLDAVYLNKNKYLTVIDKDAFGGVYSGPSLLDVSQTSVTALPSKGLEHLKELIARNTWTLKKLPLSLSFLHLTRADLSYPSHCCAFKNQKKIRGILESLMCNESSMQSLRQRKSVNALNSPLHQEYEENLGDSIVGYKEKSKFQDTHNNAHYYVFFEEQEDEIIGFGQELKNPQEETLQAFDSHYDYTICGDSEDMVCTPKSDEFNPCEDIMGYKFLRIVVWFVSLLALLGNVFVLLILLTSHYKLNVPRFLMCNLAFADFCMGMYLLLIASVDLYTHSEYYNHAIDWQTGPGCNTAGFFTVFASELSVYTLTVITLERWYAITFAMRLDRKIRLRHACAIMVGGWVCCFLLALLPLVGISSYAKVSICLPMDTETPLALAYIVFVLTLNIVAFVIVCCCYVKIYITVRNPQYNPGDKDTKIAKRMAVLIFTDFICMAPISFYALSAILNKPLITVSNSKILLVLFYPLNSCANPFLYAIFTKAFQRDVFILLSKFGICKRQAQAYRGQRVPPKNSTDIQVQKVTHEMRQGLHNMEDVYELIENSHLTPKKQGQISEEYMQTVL
Outline: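 HEK293/TSHR, 800 cells/well; cpd 30 min RT; add cAMP-d2 + anti-cAMP-cryptate, 1 h RT; fluorescence read on plate reader. 15-pt titration, n=3.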

[12] = qHTS assay to identify small molecule antagonists of the constitutive androstane receptor (CAR) signaling pathway - cell viability counter screen (AID 1224837); also: nearly all actives have a fitted effect of over 45% in size
Outline: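 In quantitative HTS format, compounds at 15 concentrations were applied to HepG2 cells double-transfected with hCAR and CYP2B6-2.2kb under 50 nM CITCO stimulation; live-cell protease activity was read after 23 hr via CellTiter-Fluor.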

[13] = biological target: Nuclear receptor subfamily 1 group I member 3 (Homo sapiens) (UniProt Q14994); test: qHTS assay to identify small molecule antagonists of the constitutive androstane receptor (CAR) signaling pathway (AID 1224838); also: nearly all actives have a fitted effect of over 40% in size
Sequence of Nuclear receptor subfamily 1 group I member 3 (Homo sapiens) (Q14994 whole entry, looked up): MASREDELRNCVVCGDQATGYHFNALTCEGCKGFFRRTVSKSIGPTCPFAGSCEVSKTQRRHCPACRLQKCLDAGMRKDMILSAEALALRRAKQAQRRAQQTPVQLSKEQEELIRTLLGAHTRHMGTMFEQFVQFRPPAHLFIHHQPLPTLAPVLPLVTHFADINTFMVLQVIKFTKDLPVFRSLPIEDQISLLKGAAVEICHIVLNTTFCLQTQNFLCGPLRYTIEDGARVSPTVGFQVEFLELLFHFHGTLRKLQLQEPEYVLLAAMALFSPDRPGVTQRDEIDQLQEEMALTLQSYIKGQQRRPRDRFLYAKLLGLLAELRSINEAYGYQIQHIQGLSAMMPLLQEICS
Outline: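 CITCO-stimulated (50 nM final) HepG2 cells stably transfected with hCAR and CYP2B6-2.2kb luciferase were exposed to compounds at 15 concentrations for 24 h at 37 C/5% CO2. A luciferase reagent was added and luminescence recorded after 30 min.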

[14] = qHTS assay to identify small molecule antagonists of the estrogen related receptor (ERR) signaling pathway - cell viability counter screen (AID 1224818)
Outline: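 Cytotoxicity check run alongside the ERR antagonist screen: cells exposed to test compounds 17.5 h at 37 C, viability taken as CellTiter-Fluor fluorescence intensity.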

[15] = qHTS assay to identify small molecule antagonists of the estrogen related receptor signaling pathway with the pleiotropic PPARgamma coactivator (PGC) cell viability counter screen (AID 1224822)
Outline: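 Viable cell signal (CellTiter-Fluor, 30 min, 37 C/5% CO2) was measured in PGC/ERR cells after a 17.5 h compound incubation.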

[16] = biological target: Nuclear receptor subfamily 1 group I member 3 (Homo sapiens) (UniProt Q14994); test: qHTS assay to identify small molecule agonists of the constitutive androstane receptor (CAR) signaling pathway (AID 1224839);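 also: HepG2 cells stably carrying human CAR and a CYP2B6 luciferase reporter; nearly all actives have a fitted effect of over 15% in size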
Outline: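 HepG2-CYP2B6-hCAR cells, 2500/well, 4 h pre-incubation; compounds 15 conc.; PK11195 0.75 uM final; 24 h, 37 C/5% CO2; ONE-Glo luciferase read.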

Row | SMILES | Potency [1] | Potency [2] | Potency [3] | Potency [4] | Potency [5] | Potency [6] | Potency [7] | Potency [8] | Potency [9] | Potency [10] | Potency [11] | Potency [12] | Potency [13] | outcome [14] | Potency [15] | Potency [16]
1 | OC[C@H]1O[C@@H](Oc2ccc(O)cc2)[C@H](O)[C@@H](O)[C@@H]1O | inactive | inactive | inactive | inactive | inactive | inactive | inactive | inactive | inactive | inactive | inactive | – | – | – | – | –
2 | CC[N+](CC)(CC(=O)Nc1c(C)cccc1C)Cc1ccccc1 | inactive | inactive | – | – | inactive | inactive | inactive | – | – | – | inactive | inactive | – | – | – | –
3 | CC(=O)CC(=O)N(C)C | inactive | inactive | – | – | inactive | inactive | inactive | inactive | – | – | inactive | inactive | – | – | – | –
4 | CCc1cccc(CC)c1N | inactive | inactive | – | – | inactive | inactive | inactive | inactive | – | – | inactive | inactive | inactive | – | – | –
5 | O=C(c1ccccc1)c1ccc(O)c(O)c1O | inactive | inactive | inactive | – | 49 µM (active) | – | inactive | inactive | inactive | inactive | inactive | – | – | – | – | –
6 | CC1(C)C(=O)N(Cl)C(=O)N1Cl | inactive | inactive | – | – | inactive | inactive | inactive | – | – | – | inactive | – | – | – | – | –
7 | CC(O)CNCC(C)O (configuration not stated) | inactive | inactive | – | – | inactive | inactive | inactive | inactive | – | – | inactive | inactive | inactive | – | – | –
8 | Clc1cccc(Cl)c1NC1=NCCN1 | inactive | inactive | – | – | inactive | – | inactive | inactive | – | – | inactive | inactive | inactive | inactive | inactive | inactive
9 | CC(=O)Nc1ccc(CC(=O)O)cc1 | inactive | inactive | – | – | inactive | inactive | inactive | inactive | inactive | inactive | inactive | – | inactive | – | – | inactive
10 | NCCNCCNCCN | inactive | inactive | inactive | inactive | inactive | – | inactive | – | – | – | inactive | inactive | inactive | – | – | inactive
11 | C=CC(=O)NCOCCCC | inactive | – | inactive | inactive | inactive | inactive | inactive | inactive | – | – | – | inactive | inactive | – | – | inactive
12 | CCCN(CCC)C(=O)SCC | inactive | inactive | – | – | inactive | inactive | inactive | inactive | – | – | inactive | inactive | inactive | – | – | inactive
13 | CC(C)c1ccc(C(C)C)cc1 | inactive | inactive | – | – | inactive | inactive | inactive | inactive | – | – | inactive | – | inactive | – | – | inactive
14 | C=CC(C)(C)C | inactive | inactive | inactive | inactive | inactive | inactive | inactive | inactive | inactive | inactive | inactive | – | inactive | – | – | –
